Test results: PubChem BioAssay AID1159580 (chemical genetic matrix, 2015)
Hit rate of the full screen: of about 5,500 compounds, about 2,000 (36%) were called active. Roughly 18% stayed inconclusive and do not appear here. Some of the results follow. A number with no mark means an inactive call. No stated cut-off is given here; in the data, active means normalized growth mostly below about 0.91 (no sharp cut-off); inconclusive means no clear call, values can overlap the other calls; inactive means mostly above about 0.92.

Assay: chemical genetic growth profiling, strain panel (AID 1159580);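 further: tested at 20 µM; growth read once vehicle control cultures reached saturation at 30 °C; 1 = growth at the plate median or of vehicle wells; lower values mean less growth of the strain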
Conditions: growth OD

Q: For Nc1ccc(-n2nc(C(F)(F)F)cc2C(F)(F)F)cc1, which normalized growth (S. cerevisiae deletion strains, locus YAL013W, strain DEP1, active compounds read low) is on record?
A: 1

Q: And the normalized growth (S. cerevisiae deletion strains, locus YBR229C, strain ROT2, active compounds read low)?
A: 0.986

Q: And the normalized growth (S. cerevisiae deletion strains, locus YDL101C, strain DUN1, active compounds read low)?
A: 1

Q: And the normalized growth (S. cerevisiae deletion strains, locus YDR150W, strain NUM1, active compounds read low)?
A: 0.902

Q: What about the normalized growth (S. cerevisiae deletion strains, locus YEL061C, strain CIN8, active compounds read low) of the same compound?
A: 0.998

Q: What about the normalized growth (S. cerevisiae deletion strains, locus YGR078C, strain PAC10, active compounds read low) of the same compound?
A: 1.01

Q: What about the normalized growth (S. cerevisiae deletion strains, locus YGR229C, strain SMI1, active compounds read low) of the same compound?
A: 0.99

Q: And the normalized growth (S. cerevisiae deletion strains, locus YHR030C, strain SLT2, active compounds read low)?
A: 0.661 (active)

Q: And the normalized growth (S. cerevisiae deletion strains, locus YHR087W, strain rtc3, active compounds read low)?
A: 1.01

Q: And the normalized growth (S. cerevisiae deletion strains, locus YJR043C, strain POL32, active compounds read low)?
A: 0.992

Q: And the normalized growth (S. cerevisiae deletion strains, locus YJR075W, strain HOC1, active compounds read low)?
A: 0.938

Q: What about the normalized growth (S. cerevisiae deletion strains, locus YLR039C, strain RIC1, active compounds read low) of the same compound?
A: 0.842

Q: And the normalized growth (S. cerevisiae deletion strains, locus YLR058C, strain SHM2 (second series), active compounds read low)?
A: 0.975

Q: What about the normalized growth (S. cerevisiae deletion strains, locus YLR085C, strain ARP6, active compounds read low) of the same compound?
A: 0.603 (active)

Q: What about the normalized growth (S. cerevisiae deletion strains, locus YLR262C, strain YPT6, active compounds read low) of the same compound?
A: 0.904

Q: And the normalized growth (S. cerevisiae deletion strains, locus YML094W, strain GIM5, active compounds read low)?
A: 0.975

Q: And the normalized growth (S. cerevisiae deletion strains, locus YMR219W, strain ESC1, active compounds read low)?
A: 0.986

Q: What about the normalized growth (S. cerevisiae deletion strains, locus YMR263W, strain SAP30, active compounds read low) of the same compound?
A: 0.963

Q: What about the normalized growth (S. cerevisiae deletion strains, locus YNL153C, strain GIM3, active compounds read low) of the same compound?
A: 1

Q: And the normalized growth (S. cerevisiae deletion strains, locus YNL298W, strain CLA4 (second series), active compounds read low)?
A: 0.855

Q: What about the normalized growth (S. cerevisiae deletion strains, locus YNL322C, strain KRE1, active compounds read low) of the same compound?
A: 0.969

Q: What about the normalized growth (S. cerevisiae deletion strains, locus YNR030W, strain Alg12, active compounds read low) of the same compound?
A: 0.951

Q: What about the normalized growth (S. cerevisiae deletion strains, locus YOL006C, strain TOP1, active compounds read low) of the same compound?
A: 0.866

Q: And the normalized growth (S. cerevisiae deletion strains, locus YPL055C, strain LGE1, active compounds read low)?
A: 0.929

Q: And the normalized growth (S. cerevisiae deletion strains, locus YPL241C, strain CIN2, active compounds read low)?
A: 0.825 (active)

Q: And the normalized growth (S. cerevisiae deletion strains, locus YPR135W, strain CTF4, active compounds read low)?
A: 0.694

Q: And the normalized growth (S. cerevisiae strains, strain wild type, active compounds read low)?
A: 0.974
